Measurements from PubChem BioAssay (Tox21).
Records with an inconclusive call do not appear. The source made the active and inactive calls. Unless noted, calls follow the shape of the dose curve; as a rule, active = well fitted curve in the direction sought with a large enough effect in the repeat runs; inconclusive = weak or mixed curves; inactive = no such curve, though single readings can be large; an effect the other way counts as inactive or inconclusive.

Assays:
[1] = qHTS assay to identify aromatase inhibitors - cell viability counter screen (AID 743084);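 also: cells stimulated with testosterone during compound exposure; nearly all actives have a fitted effect of over 55% in size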
[2] = biological target: Aryl hydrocarbon receptor (Homo sapiens) (UniProt P35869); experiment: qHTS assay to identify small molecule that activate the aryl hydrocarbon receptor (AhR) signaling pathway (AID 743085);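 also: HG2L7.5c1 human HepG2 liver cells with stably integrated DRE-driven firefly reporter; series mostly up to about 70 µM; nearly all actives have a fitted effect of over 15% in size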
Method in brief: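 HepG2 cells (HG2L7.5c1) stably carrying a firefly luciferase reporter driven by 20 dioxin responsive elements were exposed to compound for 24 h at 37C after a 5 h settling period; luminescence rise (ONE-Glo) indicated activation.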

[3] = qHTS assay to identify small molecule that activate the aryl hydrocarbon receptor (AhR) signaling pathway - cell viability counter screen (AID 743086);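 also: HepG2 liver cells carrying the AhR DRE luciferase reporter; series mostly up to about 70 µM; nearly all actives have a fitted effect of over 45% in size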
Method in brief: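 HepG2-AhR-luc (HG2L7.5c1) cells, 4000/well, treated 24 h at 37 C with compound; viability measured as CellTiter-Fluor fluorescence after 30 min in the same wells as the luciferase read.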

[4] = biological target: Peroxisome proliferator-activated receptor gamma (Homo sapiens) (UniProt P37231); experiment: qHTS assay to identify small molecule agonists of the peroxisome proliferator-activated receptor gamma (PPARg) signaling pathway (AID 743094; active = well fitted activation curve with a large enough effect in the signal ratio in the repeat runs, not every such curve was filed as active; the % refers to the signal ratio)
Method in brief: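 GeneBLAzer PPARg UAS-bla HEK293H cells were plated, rested 5 h, then exposed to compounds for 17 h at 37C. Beta-lactamase activity was read by LiveBLAzer B/G FRET substrate fluorescence after 1 h at room temperature.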

[5] = biological target: Peroxisome proliferator-activated receptor gamma (Homo sapiens) (UniProt P37231); experiment: qHTS assay to identify small molecule antagonists of the peroxisome proliferator-activated receptor gamma (PPARg) signaling pathway (AID 743191; calls by dose curve; also: series mostly up to about 63 µM; nearly all actives have a fitted effect of over 30% in size)
Method in brief: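 GeneBLAzer PPARg UAS-bla HEK293H cells, 5 h post-plating, exposed to compounds 17 h at 37C. LiveBLAzer B/G FRET substrate added for 1 h at room temperature; beta-lactamase reporter read by fluorescence intensity.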

[6] = qHTS assay to identify small molecule antagonists of the peroxisome proliferator-activated receptor gamma (PPARg) signaling pathway - cell viability counter screen (AID 743194); also: nearly all actives have a fitted effect of over 55% in size
Method in brief: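 Cytotoxicity counter screen in PPARg-bla HEK293H cells, same wells as reporter assay. Compounds plus 50 nM rosiglitazone (final) for 17 h at 37 C, then viability read by CellTiter-Glo luminescence.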

[7] = qHTS assay for small molecule agonists of the antioxidant response element (ARE) signaling pathway (AID 743202; active = well fitted activation curve with a large enough effect in the signal ratio in the repeat runs, not every such curve was filed as active; the % refers to the signal ratio)
Method in brief: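 ARE-bla HepG2 cells (beta-lactamase reporter under the antioxidant response element), plated 5 hours, then exposed to compounds 16 hours at 37 C. LiveBLAzer B/G FRET substrate added for 2 hours at room temperature; fluorescence intensity read.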

[8] = qHTS assay for small molecule agonists of the antioxidant response element (ARE) signaling pathway - cell viability counter screen (AID 743203; calls by dose curve; also: nearly all actives have a fitted effect of over 55% in size)
Method in brief: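 ARE-bla HepG2 cells were plated, rested 5 h at 37C/5% CO2, then exposed to compounds in DMSO for 16 h. Viability was read as CellTiter-Glo luminescence after 30 min at room temperature, in the same wells as the ARE screen.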

[9] = qHTS assay for small molecule activators of the heat shock response signaling pathway - cell viability counter screen (AID 743209); also: nearly all actives have a fitted effect of over 50% in size
Method in brief: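 HSE-bla HeLa cells plated overnight, then exposed to Tox21 compounds (23 nL in DMSO) for 5 h at 37 C. After the bla reporter read, CellTiter-Glo was added in the same wells and luminescence read after 30 min at room temperature.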

[10] = qHTS assay for small molecule activators of the heat shock response signaling pathway (AID 743210; active = well fitted activation curve with a large enough effect in the signal ratio in the repeat runs, with a control signal flat, not every such curve was filed as active; the % refers to the signal ratio; also: series mostly up to about 63 µM)
Method in brief: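 HSE-bla HeLa cells (beta-lactamase reporter under heat shock response elements), plated overnight, then exposed to compounds 5 h at 37 C; LiveBLAzer B/G FRET substrate added, 2.5 h at room temperature, fluorescence intensity read.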

[11] = qHTS assay to identify small molecule agonists of the peroxisome proliferator-activated receptor delta (PPARd) signaling pathway - cell viability counter screen (AID 743211); also: nearly all actives have a fitted effect of over 55% in size
Method in brief: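 PPARd-bla HEK293H cells (UAS-beta-lactamase reporter) were treated with compounds for 17 h at 37 C. Viability was then read in the same wells by CellTiter-Glo luminescence after 30 min at room temperature.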

[12] = qHTS assay to identify small molecule agonists of the farnesoid-X-receptor (FXR) signaling pathway - cell viability counter screen (AID 743218); also: nearly all actives have a fitted effect of over 45% in size
Method in brief: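 FXR-UAS-bla HEK 293T cells exposed to compounds for 16 h at 37C. Cytotoxicity read in the same wells by CellTiter-Glo luminescence after 30 min at room temperature, following the beta-lactamase FRET read.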

[13] = qHTS assay to identify small molecule antagonists of the farnesoid-X-receptor (FXR) signaling pathway - cell viability counter screen (AID 743221; active = well fitted cell-killing curve with a large enough effect in the repeat runs, not every such curve was filed as active; also: nearly all actives have a fitted effect of over 50% in size)
Method in brief: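 FXR-UAS-bla HEK 293T cells were treated with test compounds plus chenodeoxycholic acid (50 uM final) for 16 h at 37 C. Cell viability in the same wells was then read as CellTiter-Glo luminescence after 30 min at room temperature.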

[14] = biological target: Vitamin D3 receptor (Homo sapiens) (UniProt P11473); experiment: qHTS assay to identify small molecule antagonists of the vitamin D receptor (VDR) signaling pathway (AID 743223; active = well fitted inhibition curve with a large enough effect in the signal ratio in the repeat runs, not every such curve was filed as active; the % refers to the signal ratio)
Method in brief: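 VDR-bla cells were plated, incubated 4 h at 37C, then given compound and 1alpha,25-dihydroxyvitamin D3 (3 nM final). After 16 h at 37C, LiveBLAzer B/G FRET substrate was added for 2 h at room temperature and fluorescence read.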

[15] = biological target: Peroxisome proliferator-activated receptor delta (Homo sapiens) (UniProt Q03181); experiment: qHTS assay to identify small molecule agonists of the peroxisome proliferator-activated receptor delta (PPARd) signaling pathway (AID 743212; calls by dose curve)
Method in brief: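 GeneBLAzer UAS-bla HEK293H cells carrying a PPARδ construct were exposed to compounds at 37 °C. Beta-lactamase activity was read by FRET fluorescence after 2 h at room temperature with LiveBLAzer B/G substrate.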

[16] = qHTS assay to identify small molecule antagonists of the peroxisome proliferator-activated receptor delta (PPARd) signaling pathway - cell viability counter screen (AID 743213); also: nearly all actives have a fitted effect of over 50% in size
Method in brief: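 HEK293H PPARd UAS-bla cells, 5 h pre-incubation, compound + L165041 300 nM final, 17 h 37 C; B/G FRET substrate 2 h RT; then CellTiter-Glo 30 min RT, luminescence.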

[17] = biological target: Peroxisome proliferator-activated receptor delta (Homo sapiens) (UniProt Q03181); experiment: qHTS assay to identify small molecule antagonists of the peroxisome proliferator-activated receptor delta (PPARd) signaling pathway (AID 743215; active = well fitted inhibition curve with a large enough effect in the signal ratio in the repeat runs, not every such curve was filed as active; the % refers to the signal ratio;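 also: cells stimulated with agonist L165041 at 300 nM final during compound exposure; series mostly up to about 62 µM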)
Method in brief: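 PPARd-bla HEK293H cells (UAS-bla reporter) preincubated 5 h, then given compound plus 300 nM final L165041 agonist for 17 h at 37 C. Beta-lactamase activity read by LiveBLAzer B/G FRET substrate fluorescence after 2 h at room temperature.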

[18] = biological target: Vitamin D3 receptor (Homo sapiens) (UniProt P11473); experiment: qHTS assay to identify small molecule agonists of the vitamin D receptor (VDR) signaling pathway (AID 743222; calls by dose curve)
Method in brief: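 VDR-bla cells plated 4 h at 37 C, then exposed to compounds for 16 h at 37 C. Beta-lactamase reporter activity measured by fluorescence after 2 h room-temperature loading with LiveBLAzer B/G FRET substrate.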

[19] = biological target: Bile acid receptor (Homo sapiens) (UniProt Q96RI1); experiment: qHTS assay to identify small molecule antagonists of the farnesoid-X-receptor (FXR) signaling pathway (AID 743217; active = well fitted inhibition curve with a large enough effect in the signal ratio in the repeat runs, not every such curve was filed as active; the % refers to the signal ratio)
Method in brief: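 FXR-UAS-bla HEK 293T cells (beta-lactamase reporter) given compound plus chenodeoxycholic acid (50 uM final), 16 h at 37C. LiveBLAzer B/G FRET substrate added for 2 h at room temperature; fluorescence read.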

[20] = biological target: Bile acid receptor (Homo sapiens) (UniProt Q96RI1); experiment: qHTS assay to identify small molecule agonists of the farnesoid-X-receptor (FXR) signaling pathway (AID 743220; active = well fitted activation curve with a large enough effect in the signal ratio in the repeat runs, not every such curve was filed as active; the % refers to the signal ratio)
Method in brief: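 Beta-lactamase reporter under UAS control in GeneBLAzer FXR HEK 293T cells (5000/well) measured with LiveBLAzer FRET substrate after 2 h at room temperature. Compound exposure lasted 16 h at 37C.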

Measured: Potency

Chain of Vitamin D3 receptor (Homo sapiens) (P11473 whole entry, looked up): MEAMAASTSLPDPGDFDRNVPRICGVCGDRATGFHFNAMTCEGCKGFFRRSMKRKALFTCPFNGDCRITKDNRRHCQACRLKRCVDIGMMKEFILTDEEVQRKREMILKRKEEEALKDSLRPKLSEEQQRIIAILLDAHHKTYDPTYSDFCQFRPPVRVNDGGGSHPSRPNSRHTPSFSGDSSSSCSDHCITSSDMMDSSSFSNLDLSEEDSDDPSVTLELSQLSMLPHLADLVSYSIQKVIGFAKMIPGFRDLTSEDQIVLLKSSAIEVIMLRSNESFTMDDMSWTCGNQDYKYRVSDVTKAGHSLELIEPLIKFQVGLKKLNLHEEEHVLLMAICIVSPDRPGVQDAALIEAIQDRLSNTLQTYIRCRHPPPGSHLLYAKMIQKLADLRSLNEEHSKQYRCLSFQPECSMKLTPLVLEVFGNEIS
Chain of Bile acid receptor (Homo sapiens) (Q96RI1 whole entry, looked up): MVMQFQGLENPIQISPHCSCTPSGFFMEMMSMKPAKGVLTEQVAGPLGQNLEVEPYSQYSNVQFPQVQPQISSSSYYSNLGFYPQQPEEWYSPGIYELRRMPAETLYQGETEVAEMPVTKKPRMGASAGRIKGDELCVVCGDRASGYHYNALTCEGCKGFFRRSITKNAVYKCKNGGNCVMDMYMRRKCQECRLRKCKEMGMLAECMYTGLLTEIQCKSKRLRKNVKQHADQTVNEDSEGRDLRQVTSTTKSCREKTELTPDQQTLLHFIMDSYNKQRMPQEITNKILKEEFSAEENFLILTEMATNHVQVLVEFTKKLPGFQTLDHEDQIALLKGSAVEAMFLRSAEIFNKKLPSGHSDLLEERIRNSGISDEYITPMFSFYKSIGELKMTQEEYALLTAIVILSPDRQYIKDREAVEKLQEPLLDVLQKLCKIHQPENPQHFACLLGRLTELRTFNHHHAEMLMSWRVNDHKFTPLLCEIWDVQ
Chain of Peroxisome proliferator-activated receptor gamma (Homo sapiens) (P37231 whole entry, looked up): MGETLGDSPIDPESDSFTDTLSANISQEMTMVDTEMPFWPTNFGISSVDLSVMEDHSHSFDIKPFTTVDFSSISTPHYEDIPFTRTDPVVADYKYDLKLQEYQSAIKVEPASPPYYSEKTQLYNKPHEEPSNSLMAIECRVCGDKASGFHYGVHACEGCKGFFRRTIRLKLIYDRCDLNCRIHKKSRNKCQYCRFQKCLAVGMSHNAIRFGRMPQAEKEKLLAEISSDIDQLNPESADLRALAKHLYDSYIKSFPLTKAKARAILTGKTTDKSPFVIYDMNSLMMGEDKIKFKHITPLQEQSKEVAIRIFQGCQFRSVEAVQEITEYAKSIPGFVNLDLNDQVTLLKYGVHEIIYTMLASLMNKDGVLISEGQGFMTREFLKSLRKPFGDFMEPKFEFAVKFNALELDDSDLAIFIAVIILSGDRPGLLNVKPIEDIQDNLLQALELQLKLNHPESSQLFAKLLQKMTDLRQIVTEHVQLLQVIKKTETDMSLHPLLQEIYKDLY
Chain of Peroxisome proliferator-activated receptor delta (Homo sapiens) (Q03181 whole entry, looked up): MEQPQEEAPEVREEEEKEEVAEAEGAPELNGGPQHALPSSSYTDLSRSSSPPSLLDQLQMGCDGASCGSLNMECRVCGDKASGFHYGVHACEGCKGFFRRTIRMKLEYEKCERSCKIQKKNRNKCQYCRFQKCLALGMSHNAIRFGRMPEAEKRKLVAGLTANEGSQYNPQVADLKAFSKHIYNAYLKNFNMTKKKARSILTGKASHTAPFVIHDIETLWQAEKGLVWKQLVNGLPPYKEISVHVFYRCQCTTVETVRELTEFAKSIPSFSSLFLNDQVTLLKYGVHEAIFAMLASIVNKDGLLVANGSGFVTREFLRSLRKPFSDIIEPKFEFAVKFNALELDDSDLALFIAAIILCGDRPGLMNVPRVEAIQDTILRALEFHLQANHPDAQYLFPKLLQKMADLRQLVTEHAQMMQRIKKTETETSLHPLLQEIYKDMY
Chain of Aryl hydrocarbon receptor (Homo sapiens) (P35869 whole entry, looked up): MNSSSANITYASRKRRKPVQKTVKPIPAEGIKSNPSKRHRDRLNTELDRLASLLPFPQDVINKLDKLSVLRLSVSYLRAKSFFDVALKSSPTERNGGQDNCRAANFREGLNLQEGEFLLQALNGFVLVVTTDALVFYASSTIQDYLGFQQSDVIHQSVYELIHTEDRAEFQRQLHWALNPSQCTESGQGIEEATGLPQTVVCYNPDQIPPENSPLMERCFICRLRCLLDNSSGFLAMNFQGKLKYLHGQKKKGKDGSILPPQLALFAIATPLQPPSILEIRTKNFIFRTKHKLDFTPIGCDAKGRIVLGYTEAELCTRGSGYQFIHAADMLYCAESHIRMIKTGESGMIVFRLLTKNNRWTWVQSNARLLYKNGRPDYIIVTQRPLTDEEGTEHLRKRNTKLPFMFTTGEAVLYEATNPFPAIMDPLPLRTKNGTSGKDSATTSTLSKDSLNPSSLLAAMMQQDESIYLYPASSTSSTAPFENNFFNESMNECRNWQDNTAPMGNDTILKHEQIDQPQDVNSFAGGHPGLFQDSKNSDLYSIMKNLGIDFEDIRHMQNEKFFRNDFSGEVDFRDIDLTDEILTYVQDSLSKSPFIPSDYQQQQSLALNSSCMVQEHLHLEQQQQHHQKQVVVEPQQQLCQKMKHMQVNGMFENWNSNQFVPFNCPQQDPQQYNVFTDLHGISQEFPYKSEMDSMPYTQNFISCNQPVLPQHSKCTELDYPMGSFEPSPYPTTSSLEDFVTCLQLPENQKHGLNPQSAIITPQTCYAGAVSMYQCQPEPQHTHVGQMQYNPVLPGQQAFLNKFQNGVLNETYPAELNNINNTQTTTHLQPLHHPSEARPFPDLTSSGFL

C=C[Si](C)(C)O[Si](C)(C)C=C
inactive: [1] | [2] | [3] | [4] | [5] | [6] | [7] | [8] | [9] | [10] | [11] | [12] | [13] | [14]

CCCCC[Si](OCC)(OCC)OCC
inactive: [1] | [2] | [3] | [4] | [5] | [6] | [7] | [8] | [9] | [10] | [11] | [15] | [16] | [13]

CC(=O)Nc1ccc(C)cc1
inactive: [1] | [2] | [3] | [4] | [5] | [6] | [7] | [8] | [9] | [10] | [11] | [16] | [17] | [12] | [13] | [18] | [14]

CCCCC(CC)COC(=O)c1ccccc1 (configuration not stated)
inactive: [1] | [2] | [3] | [4] | [5] | [6] | [7] | [8] | [9] | [10] | [11] | [15] | [16] | [17] | [12] | [13] | [14]

Cc1nc([N+](=O)[O-])cn1-c1ccc([N+](=O)[O-])cc1
inactive: [1] | [2] | [3] | [4] | [5] | [6] | [7] | [8] | [9] | [11] | [15] | [16] | [17] | [19] | [12] | [20] | [13] | [18] | [14]

O=C1c2ccccc2-c2ccccc21
inactive: [1] | [2] | [3] | [4] | [5] | [6] | [7] | [8] | [9] | [10] | [11] | [15] | [19] | [12] | [20] | [13]

CN(C)CCCNCCC#N
inactive: [1] | [2] | [3] | [4] | [5] | [6] | [7] | [8] | [9] | [10] | [11] | [16] | [12] | [13] | [18] | [14]

C[N+](C)(C)CC(O)CCl (configuration not stated)
inactive: [1] | [2] | [3] | [4] | [5] | [6] | [7] | [8] | [9] | [10] | [11] | [15] | [16] | [12] | [13] | [14]

CCOC(=O)CCCCCCCCC(=O)OCC
inactive: [1] | [2] | [3] | [4] | [5] | [6] | [7] | [8] | [9] | [10] | [11] | [16] | [12] | [13]

C=C[C@@H](C)CCC=C(C)C
inactive: [1] | [2] | [3] | [4] | [5] | [6] | [7] | [8] | [9] | [10] | [11] | [15] | [16] | [17] | [13] | [18] | [14]

CN(C)CCOCCN(C)CCO
inactive: [1] | [2] | [3] | [4] | [5] | [6] | [7] | [8] | [9] | [10] | [11] | [15] | [17] | [13] | [18] | [14]

C=C(C)C(=O)OCCCCCCOC(=O)C(=C)C
inactive: [1] | [2] | [3] | [4] | [5] | [6] | [7] | [8] | [9] | [10] | [11] | [16] | [12] | [13] | [18] | [14]

CCCCCCCCCCCCC1CO1 (configuration not stated)
inactive: [1] | [2] | [3] | [4] | [5] | [6] | [7] | [8] | [9] | [10] | [11] | [15] | [16] | [17] | [19] | [12] | [20] | [13]

CCOc1ccc(NC(=O)OC(C)C)cc1OCC
inactive: [1] | [2] | [3] | [4] | [5] | [6] | [7] | [8] | [9] | [11] | [17] | [19] | [12] | [20] | [13] | [18] | [14]

COCCOCCOCCOC
inactive: [1] | [2] | [3] | [4] | [5] | [6] | [7] | [8] | [9] | [10] | [11] | [16] | [19] | [12] | [20] | [13] | [14]

COCC(=O)Nc1c(I)c(C(=O)NCC(O)CO)c(I)c(C(=O)N(C)CC(O)CO)c1I (configuration not stated)
inactive: [1] | [2] | [3] | [4] | [5] | [6] | [7] | [8] | [9] | [10] | [11] | [15] | [17] | [12] | [13]

CCC(C)N (configuration not stated)
inactive: [1] | [2] | [3] | [4] | [5] | [6] | [7] | [8] | [9] | [10] | [11] | [15] | [16] | [17] | [12] | [20] | [18] | [14]
